About 83,000 compounds went through this panel and 20% of them were active in at least one assay; those are over-represented in the sample as a whole.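 48-hour exposure, single concentration, 96-well plates; percent growth endpoint where 0 means no net growth. Active: below 10.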 Values without a mark were called inactive. Calls of active or inactive are those of the source.

Assay in all cases: NCI-60 one-dose screen, 48 h (100 = growth as untreated, 0 = no growth, -100 = all killed)
The subject of test [1] is BT-549 breast. The settings on record: 10 µM unless noted.
Test [2] deals with MDA-MB-435 melanoma. The settings on record: 10 µM unless noted.
Test [3] has as its system HCT-116 colon. As to conditions: 10 µM unless noted.
Test [4] relates to HCC-2998 colon. As to conditions: 10 µM unless noted.
Test [5] has as its system KM12 colon. The settings on record: 10 µM unless noted.
In test [6] the test system is SW-620 colon. The settings on record: 10 µM unless noted.
Test [7] has as its system MCF7 breast. The settings on record: 10 µM.

As to `COc1ccc(/C=C2\CCC/C(=C\c3ccc(OC)c(OC)c3)C2=O)cc1OC`, the growth in test [1] was 13%; in test [2], -8.1% (active); in test [3] it was -68.3% (active); in test [4], -30.1% (active); in test [5], -75.2% (active).
As for `Clc1ncccc1Nc1ccc2nnc(-c3ccncc3)n2n1`, the growth in test [2] is 102%; in test [6], 103%; in test [7] it was 94.2%; in test [3], 101%; in test [4], 95.7%; in test [5], 101%.
As to `O=C(Nc1ccc(Cl)cc1F)c1cc(Br)ccc1O`, the growth was 0.322% (active) in test [2]; 11.4% in test [6]; 4% (active) in test [7]; 5.79% (active) in test [3]; 16.7% in test [4].
Regarding `O=C(Nc1ccc(I)cc1F)c1cc(Br)ccc1O`, the growth in test [2] is -3.54% (active); in test [6], 7.36% (active); in test [7], 2.45% (active); in test [3], -8.63% (active); in test [4] it was 14.6%; in test [5], -7% (active).
Consider `Nc1n[nH]c2ccc([C@@H]3Nc4ccc5[nH]ncc5c4[C@H]4[C@H]5CCC(C5)[C@H]43)cc12`, for which the growth was -7.49% (active) in test [2]; 22.2% in test [6]; 18.7% in test [7]; 9.49% (active) in test [3]; 26.2% in test [4]; 11.5% in test [5].
For the compound `Cn1c(=O)n(C)c2cc(CNCCNc3ccnc4cc(Cl)ccc34)ccc21`, the growth in test [1] was 90.8%; in test [2], 38.7%; in test [7], 74.2%; in test [3], 28.1%; in test [5] it was 54.5%.
In the case of `O=c1oc2ccc(I)cc2c(=O)n1-c1ccc(Br)cc1F`, the growth in test [2] is -3.14% (active); in test [6], 8.98% (active); in test [7], 1.77% (active); in test [3] it was 0.474% (active); in test [4], 16.2%; in test [5], -4.63% (active).
Regarding `CSc1nc2c(c(=O)[nH]1)N=C1c3ccccc3C(=O)C1C(c1ccccc1)N2` (stereo not drawn), the growth was 40% in test [1]; 29.8% in test [6]; 17.3% in test [7]; 21.8% in test [3]; 53.1% in test [4]; 28.1% in test [5].
Consider `Cc1cccc2c(=O)c3c(sc12)c(NCCN)nc1ccccc13`, for which the growth is -93.9% (active) in test [2]; -77.6% (active) in test [6]; -82.1% (active) in test [7]; -93.9% (active) in test [3]; -77.8% (active) in test [4]; -90.5% (active) in test [5].
`CC(=O)SC1CC(=O)C=C2CCC3C4CCC(=O)OC4(C)CCC3C21C` (stereo not drawn): the growth is 92.4% in test [1]; 103% in test [6]; 97% in test [7]; 102% in test [3]; 99.3% in test [4]; 104% in test [5].
As for `O=c1oc2ccc(-c3ccc(F)cc3F)cc2c(=O)n1-c1cccc(C(F)(F)F)c1`, the growth in test [2] is 5.25% (active); in test [6], 12.6%; in test [7], 3.59% (active); in test [3] it was 8.28% (active); in test [4] it was 22.9%.
As for `CC(=O)c1ccc2oc(=O)n(Cc3ccc(C#N)cc3)c(=O)c2c1`, the growth in test [1] is 102%; in test [2] it was 99.3%; in test [3] it was 110%; in test [4], 102%; in test [5] it was 102%.
Turning to `COc1ccc(C(=O)C2CC2c2ccc(Cl)cc2)cc1` (stereo not drawn), the growth in test [2] is 95.6%; in test [6] it was 102%; in test [7], 103%; in test [3], 77.1%; in test [4], 98.8%; in test [5], 68.7%.
Take `COc1ccc(C(O)(CCC(C)C)C(CN2CCOCC2)c2ccc(Cl)cc2)cc1` (stereo not drawn): the growth is 62.2% in test [1]; 28.5% in test [6]; 55.6% in test [7]; 26.6% in test [3]; 64.6% in test [4]; 48% in test [5].
As to `CS(=O)(=O)Nc1ccc(C(=O)NC(C(=O)NO)c2ccc(-c3cccc(F)c3)cc2)cc1` (stereo not drawn), the growth in test [1] was 94.1%; in test [2], 54.5%; in test [3], 39.1%; in test [4] it was 62.6%; in test [5] it was 58.2%.
As for `CN1CCN(c2nc(Nc3ccc(O)cc3)nc3ccccc23)CC1`, the growth is 70.8% in test [1]; 57.2% in test [6]; 44.9% in test [7]; 94.6% in test [3]; 46.1% in test [4]; 65.6% in test [5].
As for `O=S1(=O)N(Cc2ccccc2)[C@@H](Cc2ccccc2)[C@H](O)[C@H](O)[C@H](Cc2ccccc2)N1Cc1ccccc1`, the growth in test [1] is 15.7%; in test [2], -4.2% (active); in test [3], -36.5% (active); in test [4] it was -45.7% (active); in test [5], -41.7% (active).
As to `O=c1oc2ccc(Br)cc2c(=O)n1-c1ccc(Cl)cc1F`, the growth was -8.83% (active) in test [2]; 9.75% (active) in test [6]; 3.69% (active) in test [7]; 1.83% (active) in test [3]; 22.7% in test [4].
As for `COc1ccc(-n2c(C(O)c3ccccc3)n[nH]c2=S)cc1` (stereo not drawn), the growth is 110% in test [1]; 105% in test [6]; 93.7% in test [7]; 96.3% in test [3]; 106% in test [4]; 101% in test [5].
With `COCCN(C(=O)Cc1cccs1)C(C(=O)NCc1ccc(OC)cc1)c1ccc(C(C)C)cc1` (stereo not drawn), the growth in test [2] was 104%; in test [6], 85.3%; in test [7], 85.4%; in test [3], 68.7%; in test [4] it was 81.4%; in test [5] it was 84.2%.
In the case of `COc1cc(OC)cc(N2C(=O)N(Cc3ccc(C(C)(C)C)cc3)c3ccccc3S2(=O)=O)c1`, the growth in test [1] is 99.6%; in test [6], 82.2%; in test [7] it was 90.7%; in test [3] it was 76.2%; in test [4] it was -46% (active); in test [5] it was 82.6%.

Values taken from PubChem BioAssay (NCI).
